Results: PubChem BioAssay (EPA / NIEHS)
Calls of active or inactive are those of the source. The calls were made as follows, unless noted: active = hit-call score of the fitted dose curve at least 0.9, where 1 is the maximum; inactive = score below 0.9.

Assays:
[1] = IUF_NPC1b_proliferation_BrdU_72hr: Leibniz Research Institute for Environmental Medicine (IUF) 72-hour Neural Progenitor Cell Bromodeoxyuridine (BrdU) Proliferation Assay (NPC1b) (AID 2284207)
Method in brief: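 Human fetal cortex-derived (GW 16-19) neural progenitor spheres, 0.25-0.35 mm, one per well in EGF/FGF proliferation medium, exposed to compound for 72 h at 37C, pH 7.2-7.6. BrdU incorporation over the final 16 h read by luminescence ELISA, relative to DMSO.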

[2] = IUF_NPC1a_proliferation_area_72hr: Leibniz Research Institute for Environmental Medicine (IUF) 72-hour Neural Progenitor Cell Proliferation Area Assay (NPC1a) (AID 2284208)
Method in brief: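 Single 0.25–0.35 mm human fetal neural progenitor spheres in proliferation medium with EGF and FGF, exposed 72 h from plating without renewal at 37C, pH 7.2-7.6. Sphere area growth measured by automated phase-contrast imaging, relative to DMSO.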

[3] = IUF_NPC1_viability_72hr: Viability Assessment at 72 hours in the Leibniz Research Institute for Environmental Medicine (IUF) Neural Progenitor Cell Proliferation Assay (NPC1) (AID 2284209)
Method in brief: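 Three-day continuous exposure of human neural progenitor spheres under EGF/FGF-driven proliferation; cell viability scored by alamar blue signal versus DMSO.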

[4] = CCTE_Mundy_HCI_Cortical_Synap_Neur_Matur_NeuriteSpotCountPerNeuriteLength: CCTE's Synaptogenesis and Neurite Maturation Assay in rat cortical cells for Neurite Spot Count per Neurite Length, Mundy Lab (AID 2284210)
Method in brief: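 Synaptophysin spots per unit neurite length, measured by automated imaging of MAP2/synaptophysin/Hoechst-stained neurons. Cultures from rat cortex received chemical at DIV 7 with media change through DIV 12; glial growth arrested by AraC at DIV 5; DMSO baseline.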

[5] = CCTE_Mundy_HCI_Cortical_NOG_NeuriteLength: CCTE's Neurite Outgrowth Assay in rat cortical cells for Neurite Length, Mundy Lab (AID 2284213);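 as to AC50: neurites imaged about 48 to 50 h after chemical exposure began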
Method in brief: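 First, rat primary cortical cells were plated and, 2 h later, given test chemical as a 1/10 dilution. Finally, βIII-tubulin immunostaining enabled automated imaging of neurite length.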

[6] = CCTE_Mundy_HCI_Cortical_Synap_Neur_Matur_NeuriteLength: CCTE's Synaptogenesis and Neurite Maturation Assay in rat cortical cells for Neurite Length, Mundy Lab (AID 2284214)
Method in brief: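 DMSO-normalised neurite length, from high-content imaging of anti-MAP2-stained rat cortical cells fixed at DIV 12. Glia were suppressed with AraC (DIV 5) before chemical exposure from DIV 7.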

[7] = CCTE_Mundy_HCI_Cortical_Synap_Neur_Matur_NeuriteSpotCountPerNeuron: CCTE's Synaptogenesis and Neurite Maturation Assay in rat cortical cells for Neurite Spot Count per Neuron Count, Mundy Lab (AID 2284215)
Method in brief: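 Rat primary cortical cultures given AraC at DIV 5, dosed from DIV 7 to DIV 12 with media change. Fixed, stained for MAP2, synaptophysin and Hoechst; neurite-associated synaptophysin puncta per neuron quantified by high-content imaging versus DMSO.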

[8] = CCTE_Mundy_HCI_Cortical_Synap_Neur_Matur_SynapseCount: CCTE's Synaptogenesis and Neurite Maturation Assay in rat cortical cells for Synapse Count, Mundy Lab (AID 2284218)
Method in brief: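 Endpoint: synapses/neuron by HCI (synaptophysin puncta on MAP2-labelled neurites, Hoechst nuclei). Rat primary cortical cells, AraC DIV 5, dosed DIV 7, fixed DIV 12; DMSO negative control.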

[9] = CCTE_Mundy_HCI_Cortical_Synap_Neur_Matur_CellBodySpotCount: CCTE's Synaptogenesis and Neurite Maturation Assay in rat cortical cells for Cell Body Spot Count, Mundy Lab (AID 2284223)
Method in brief: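 Primary rat cortical cultures, AraC added at DIV 5; dosed DIV 7 through DIV 12 […]. Fixed, stained for MAP2 and synaptophysin with Hoechst; cell body-associated synaptophysin puncta per neuron counted by high-content imaging, loss vs DMSO.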

[10] = CCTE_Mundy_HCI_hNP1_Casp3_7: CCTE's Caspase-Glo 3/7 Assay in human neuroprogenitor cells for Apoptosis, Mundy Lab (AID 2284240)
Method in brief: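 Apoptosis is scored by activated caspase-3/7 luminescence in WA09-derived neural progenitor cells, measured 26.5 h after chemical dosing. Values represent gain of signal relative to DMSO vehicle.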

[11] = IUF_NPC2c_oligodendrocyte_migration_120hr: Leibniz Research Institute for Environmental Medicine (IUF) 120-hour Neural Progenitor Cell Migration Assay for Oligodendrocyte Migration (NPC2c) (AID 2284297);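 also: O4-positive oligodendrocyte migration distance divided by radial glia migration distance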
Method in brief: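 Human fetal neural progenitor spheres (0.3 mm) are plated on poly-D-lysine/laminin in N2 differentiation medium and exposed for 120 h, with half-medium renewal at day 3. Oligodendrocyte (O4+) migration distance comes from ICC imaging, normalised to radial glia migration.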

[12] = IUF_NPC2a_radial_glia_migration_120hr: Leibniz Research Institute for Environmental Medicine (IUF) 120-hour Neural Progenitor Cell Migration Assay for Radial Glia Migration (NPC2a) (AID 2284298)
Method in brief: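 Human fetal-cortex neural progenitor spheres (0.3 mm) plated on poly-D-lysine/laminin in N2 differentiation medium, exposed 120 h at 37C with half-medium renewal at day 3. Radial glia migration distance (um) measured from Hoechst-stained nuclei images; DMSO baseline.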

[13] = IUF_NPC2a_radial_glia_migration_72hr: Leibniz Research Institute for Environmental Medicine (IUF) 72-hour Neural Progenitor Cell Migration Assay for Radial Glia Migration (NPC2a) (AID 2284299)
Method in brief: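 Spheres of human primary neural progenitors migrate on poly-D-lysine/laminin under compound exposure at 37C, 5% CO2. The 72 h radial glia migration distance comes from brightfield images, measured manually.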

[14] = IUF_NPC2b_neuronal_migration_120hr: Leibniz Research Institute for Environmental Medicine (IUF) 120-hour Neural Progenitor Cell Migration Assay for Neuron Migration (NPC2b) (AID 2284300)
Method in brief: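 0.3 mm hNPC spheres on poly-D-lysine/laminin in N2 differentiation medium exposed 120 h, half-medium refresh day 3; 7 concentrations, DMSO max 0.1%. Neuron (TUBB3) distance from sphere core by ICC imaging, normalised to radial glia migration.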

[15] = IUF_NPC3_neuronal_differentiation_120hr: Leibniz Research Institute for Environmental Medicine (IUF) 120-hour Neuronal Differentiation Assay (NPC3) (AID 2284301)
Method in brief: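 Value is percent TUBB3-positive neurons among Hoechst-stained nuclei in the migration area, scored by trained CNN after 120 h differentiation. Primary hNPC spheres on poly-D-lysine/laminin, N2 medium, continuous dosing from day 0, half-refeed day 3; DMSO reference.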

[16] = IUF_NPC4_neurite_length_120hr: Leibniz Research Institute for Environmental Medicine (IUF) 120-hour Neuronal Morphology Assay for Neurite Length (NPC4) (AID 2284302)
Method in brief: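 Neurite length, the mean in um across TUBB3-stained neurons, is derived by skeletonization of high-content images after 120 h differentiation. Compound exposure, 7 concentrations plus solvent control, ran from plating of hNPC spheres on poly-D-lysine/laminin, with medium half-replaced on day 3.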

[17] = IUF_NPC2-5_cytotoxicity_120hr: Cytotoxicity Assessment at 120 hours in the Leibniz Research Institute for Environmental Medicine (IUF) Neural Progenitor Cell Migration and Differentiation Assay (NPC2-5) (AID 2284307; active = hit-call score of the fitted dose curve at least 0.9, where 1 is the maximum;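 as to AC50: LDH released into supernatant as membrane damage marker via resorufin fluorescence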)
Method in brief: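 Human fetal (GW 16-19) neural progenitor spheres (0.3 mm) plated on poly-D-lysine/laminin in N2 differentiation medium, exposed 120 h with half-medium renewal at day 3; 7 concentrations plus solvent control, DMSO ≤0.1%. LDH release in supernatant read by resorufin fluorescence.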

[18] = IUF_NPC2-5_cell_number_120hr: Cell Number Assessment at 120 hours in the Leibniz Research Institute for Environmental Medicine (IUF) Neural Progenitor Cell Migration and Differentiation Assay (NPC2-5) (AID 2284308);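 also: count of Hoechst-stained nuclei in migration zone around plated human neural progenitor spheres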
Method in brief: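 Human fetal neural progenitor spheres (0.3 mm) plated on poly-D-lysine/laminin in N2 differentiation medium, exposed five days across 7 concentrations with half-medium refresh at day 3. Hoechst-positive nuclei counted in migration area at 120 h, relative to DMSO.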

[19] = IUF_NPC2-5_viability_120hr: Viability Assessment at 120 hours in the Leibniz Research Institute for Environmental Medicine (IUF) Neural Progenitor Cell Migration and Differentiation Assay (NPC2-5) (AID 2284312)
Method in brief: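 Alamar blue resorufin fluorescence read after 5 days of differentiation, with compound present from day 0 and replenished at day 3. Primary hNPC spheres on laminin-coated plates, 37C; seven concentrations plus solvent control, fitted against DMSO.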

[20] = UKN2_HCS_IMR90_cell_viability: Viability Assessment in the University of Konstanz (UKN) Leist Lab Neural Crest Cell Migration Assay in human induced IMR90 Pluripotent Stem Cells (UKN2) (AID 2284233);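 also: cells exposed to compound for 24 h after a 24 h migration phase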
Method in brief: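 After calcein-AM/Hoechst staining, viability is quantified by high-content fluorescence imaging, relative to DMSO, in iPSC (IMR90)-derived neural crest cells. Exposure lasts 24 h, starting after a 24 h migration period on PLO/laminin/fibronectin coating.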

Measured: AC50

CC1(C)[C@@H](C=C(Cl)Cl)[C@@H]1C(=O)O[C@@H](C#N)c1ccc(F)c(Oc2ccccc2)c1
not listed: [20]
inactive: all other assays above

C[n+]1ccc(-c2ccccc2)cc1
active: [1] 4.54 µM | [2] 18.7 µM
not listed: [4] | [5] | [6] | [7] | [8] | [9] | [10]
inactive: all other assays above

CC1(C)C(C=C(Cl)c2ccc(Cl)cc2)C1C(=O)OC(C#N)c1ccc(F)c(Oc2ccccc2)c1 (stereo not drawn)
active: [5] 50 µM | [6] 61.6 µM | [7] 72 µM | [8] 75.2 µM
inactive: all other assays above

CCOP(=S)(OCC)SCS(=O)C(C)(C)C (stereo not drawn)
active: [1] 2.34 µM
inactive: all other assays above

CCOP(=O)(OCC)OC(Cl)C(Cl)(Cl)Cl (stereo not drawn)
active: [4] 49.6 µM | [18] 36 µM
inactive: all other assays above

O=C(O)CNCP(=O)(O)O
inactive: [4] | [5] | [6] | [7] | [8] | [9] | [10]

CP(=O)(O)CCC(N)C(=O)O (stereo not drawn)
not listed: [4] | [5] | [6] | [7] | [8] | [9] | [10]
inactive: all other assays above

COP(=O)(OC)SCN1C(=O)c2ccccc2C1=O
active: [1] 24.8 µM
inactive: all other assays above

Clc1cc(Cl)c(-c2cc(Cl)c(Cl)c(Cl)c2Cl)cc1Cl
active: [20] 13.3 µM

CN1CC=C(c2ccccc2)CC1
inactive: [20]

C=CCN1CC[C@]23c4c5ccc(O)c4O[C@H]2C(=O)CC[C@@]3(O)[C@H]1C5
inactive: [4] | [5] | [6] | [7] | [8] | [9] | [10]

[CH3][Sn]([CH3])([CH3])[Cl]
active: [20] 4.51 µM

CC(C)CC(C)c1sccc1NC(=O)c1cn(C)nc1C(F)(F)F (stereo not drawn)
active: [20] 77.1 µM | [12] 10 µM
not listed: [4] | [5] | [6] | [7] | [8] | [9] | [10]
inactive: all other assays above

[CH3][Sn]([CH3])[CH3]
active: [5] 1.78 µM | [6] 2.41 µM | [7] 1.77 µM | [8] 1.79 µM | [10] 5 µM
inactive: [4] | [9]

O.O.O.O.O.[Cd+2].[Cd+2].[Cl-].[Cl-].[Cl-].[Cl-]
inactive: [9]
active: [4] 4.37 µM | [5] 30.8 µM | [6] 1.84 µM | [7] 1.62 µM | [8] 1.67 µM | [10] 50 µM

C[C@H](N)Cc1ccccc1
inactive: [4] | [5] | [6] | [7] | [8] | [9] | [10]

O=C1N[C@@H]2C(=C[C@H](O)[C@@H](O)[C@H]2O)c2cc3c(c(O)c21)OCO3
active: [1] 0.0216 µM | [2] 0.0237 µM | [3] 0.0383 µM | [20] 0.218 µM | [12] 0.037 µM | [13] 0.045 µM | [15] 0.0111 µM | [16] 0.0148 µM | [17] 0.0131 µM | [18] 0.0267 µM | [19] 0.0242 µM
inactive: [11] | [14]

CC1(C)C(C=C(Cl)Cl)[C@H]1C(=O)O[C@H](C#N)c1cccc(Oc2ccccc2)c1 (stereo partly drawn)
not listed: [4] | [5] | [6] | [7] | [8] | [9] | [10]
inactive: all other assays above

CC1(C)[C@H](C=C(Cl)Cl)[C@H]1C(=O)OCc1c(F)c(F)cc(F)c1F
active: [1] 0.897 µM | [4] 12.9 µM | [5] 78.2 µM | [6] 9.91 µM | [7] 9.68 µM | [8] 9.74 µM | [9] 12.8 µM | [10] 26.7 µM
inactive: all other assays above

O=[As](O)(O)O
active: [20] 104 µM
